BAZ2B block = blocks human BAZ2B. Q9UIF8. AlphaScreen BAZ2B-H3K14Ac peptide displacement. Potency, µM (doses to about 114 µM), for inactives: top-dose activity change, negative = inhibition, usual class: inhibitors. hit rate 4.4% among 360,000; note: % is set by controls: 0 for no effect and ±100 for the full control effect; nearly all actives have a fitted effect of over 60% in size
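AlphaScreen displacement: compounds (up to 110uM) incubated 30 min at room temperature with a preformed 50 nM BAZ2B/50 nM biotinylated H3K14Ac peptide complex in PBS pH 7.4 with Tween-20. Donor and acceptor beads at 10 ug/mL final added, 20 min light-protected before reading.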
PLK1 PBD inh = inhibitors of human PLK1 polo-box domain binding | Potency, µM, for inactives: max response, negative = inhibition, actives largely listed as inhibitors | P53350 | hit rate 2.8% among 360,000 | Plk1 PBD binding of FITC phosphopeptide, fluorescence polarization; note: series mostly up to about 57 µM; % is set by controls: 0 for no effect and ±100 for the full control effect; nearly all actives have a fitted effect of over 65% in size
G9a block = blocks human histone lysine methyltransferase G9a. AID 504332. Q96KQ7. Potency, µM (top dose mostly 102 µM), for the others: top-dose activity, negative = inhibition, actives largely listed as inhibitors. G9a H3K9 monomethylation, AlphaScreen, 2 h. hit rate 8.8% among 350,000; note: % is set by controls: 0 for no effect and ±100 for the full control effect; nearly all actives have a fitted effect of over 75% in size
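Using a bead-based AlphaScreen, monomethylated H3K9 product from 2 h room-temperature reactions (G9a 20 nM, peptide 500 nM, SAM 20 uM) was detected with 0.5 ug/mL rabbit anti-H3K9me1 antibody.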
ALOX12 inh = inhibitors of human 12S-lipoxygenase ALOX12; P18054; purified 12hLO, xylenol orange hydroperoxide absorbance; Potency, µM (titrated, usually from 108 µM), inactives show at the top dose activity change, negative = inhibition, hits mostly inhibitors; hit rate 1.1% among 580,000; note: % is set by controls: 0 for no effect and ±100 for the full control effect
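Purified human 12hLO (150 nM final) in 25 mM Hepes, 0.01% Triton X-100, pH 7.0 was preincubated 15 min at room temperature with compound. Then 40 uM arachidonic acid was added, 30 min. Hydroperoxide was read by Fe-XO absorbance ratio 573/405 nm.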
HP1b chromo inh = blocks HP1-beta chromodomain binding to methylated histone tails; AlphaScreen HP1-beta / biotin-H3K9me3 peptide binding; hit rate 0.56% among 390,000; P83916; Potency, µM (series often up to 114 µM), inactives show at the top dose activity change, negative = inhibition, actives largely listed as inhibitors; note: nearly all actives have a fitted effect of over 70% in size
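AlphaScreen: HP1-beta (50 nM) preformed 30 min with biotin-H3(1-18)K9me3 peptide (50 nM) in PBS pH 7.4, 0.01% Tween-20. Compound added for 30 min at RT, then streptavidin donor/nickel chelate acceptor beads (10 ug/mL) for 30 min.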
JMJD2A Tudor inh = blocks the human JMJD2A Tudor domain | hit rate 4.4% among 390,000 | Potency, µM (titrated, usually from 114 µM), without a hit: at the highest dose activity change, negative = inhibition, actives largely listed as inhibitors | AID 504339 | AlphaScreen JMJD2A-Tudor / H3K4me3 peptide binding | O75164; note: % is set by controls: 0 for no effect and ±100 for the full control effect; nearly all actives have a fitted effect of over 50% in size
An asterisk follows results filed as active; ? = inconclusive; / = no result given; [ ] = another dose, or the depositor's remark. A selection: hits, their analogues and other compounds. The true share with any hit is near 9%. Calls come from the whole dose curve; as a rule, active = well fitted curve in the direction sought with a large enough effect; inconclusive = small, poorly fitted or top-dose-only effect, or another doubt; inactive = no such curve, though single readings can be large; an effect the other way counts as inactive or inconclusive. Potency is the fitted concentration of half-maximal effect.

SMILES	BAZ2B block	PLK1 PBD inh	G9a block	ALOX12 inh	HP1b chromo inh	JMJD2A Tudor inh
COc1ccc(-c2sc3cc(OC)ccc3c2-c2ccc(OCCN3CCCCC3)cc2)cc1	/	-3%	/	?	/	/
CC(=O)N1CCC(C(=O)NC2CCCN(c3cc(-c4ccc(Cl)cc4)[nH]n3)C2)CC1 (centres undefined)	/	/	/	15%	/	/
CN(Cc1cccnc1)C1CCOc2ccccc21 (centres undefined)	/	/	/	54%[176 µM]	/	/
C[C@]1(OC(=O)/C=C/c2ccccc2)C[C@@H](O)[C@]2(O)C=CO[C@@H](O[C@@H]3O[C@H](CO)[C@@H](O)[C@H](O)[C@H]3O)[C@@H]21	4%	-2%	18µM*	-1%	54%	-8%
O=C(c1cccc(Br)c1)N1CCCc2ccccc21	-5%	-10%	/	0%	80%	-1%
CN1CC(=O)N2CCN(S(=O)(=O)c3ccc(F)cc3F)CC2C1=O (centres undefined)	/	/	/	7%	/	/
O=C(NCCCN1CCN(c2cccc(Cl)c2)CC1)c1sc2ncccc2c1-n1cccc1	35µM*	/	-45%[59 µM]	-4%	-21%[57 µM]	32µM*
O=C(O)C#CC12CC3CC(CC(C3)C1)C2	/	/	/	-3%	/	/
Nc1c(C(=O)Nc2ccc(C(=O)O)cc2)sc2nc3c(cc12)CCCC3	0%	/	?	18µM*	51%	14%
CCOc1ncccc1C(=O)Nc1ccc(F)cc1	4%	-9%	-5%	2%	4%	?
Cc1ccc(C(=O)Nc2ccccc2C(=O)O)cc1S(=O)(=O)NC1CCCCC1	56µM*	-22%	71µM*	437%	24%	-21%
OCc1cccc(Nc2ncnc3c2oc2ccccc23)c1	/	/	/	9%	/	/
O=C(Nc1ncccn1)c1ccc([N+](=O)[O-])cc1	-6%	-2%	-40%	-6%	33%	1%
COc1ccc(-c2sc3ccccc3c2-c2ccc(OCCN3CCCCC3)cc2)cc1	/	-8%	/	-14%	-15%	45µM*
CC1CCc2c(C(=O)Nc3cccc(-c4nn[nH]n4)c3)csc2C1 (centres undefined)	-28%	?	50µM*	445%	19%	-26%
COCCCNC1=C(C#N)C(=O)NC(c2cccc([N+](=O)[O-])c2)S1 (centres undefined)	/	19µM*	/	-18%	/	/
Cc1cc(=O)oc2cc(OC(=O)c3cncc(Br)c3)ccc12	1%	-9%	-10%	4%	52%	1%[57.1 µM]
O=S1(=O)N=C(N/N=C/c2ccccn2)c2ccccc21	35µM*	4%	16%	14%	35%	79µM*
CN(C)CCCNC(=O)/C(=N\O)c1ccccc1	-22%	-11%	56µM*	-15%	50%	-3%[57.1 µM]
COc1ccc(OCC(=O)N/N=C(\C)c2ccc(OC)cc2)cc1	-14%	-16%	-2%	3%	18%	-17%
CSCC[C@H](NC(=O)NCc1ccccc1F)C(=O)O	-14%	-7%	45µM*	-1%	27%	3%
CS(=O)(=O)Nc1cccc(NC(=O)c2cccc3c(-c4ccc(F)c(F)c4)coc23)c1	/	-15%	/	-35%	/	/
O=C(Nc1nnc(COc2ccc(Cl)cc2)s1)c1cccs1	5%	2.7µM*	?	11%	?	-23%[11.4 µM]
C=CCN1C(=O)S/C(=C/c2cn(CC(=O)O)c3ccccc23)C1=O	/	/	/	32µM*	/	/
CC(C)Oc1ccc(/C(O)=C2/C(=O)C(=O)N(CCCn3ccnc3)C2c2cccnc2)cc1 (centres undefined)	13%	0%	40µM*	0%	18%	-8%
SMILES	BAZ2B block	PLK1 PBD inh	G9a block	ALOX12 inh	HP1b chromo inh	JMJD2A Tudor inh
Cc1ccc(S(=O)(=O)NC(CC(N)=O)C(=O)O)cc1 (centres undefined)	5%	1%	16µM*	?	14%	?
CCNC(=O)c1c(NC(C)=O)sc2c1CCCC2	-4%	-2%	?	2%	19%	12%
c1ccc(C(c2ccccc2)c2noc(CN3CCN(CC4CC4)CC3)n2)cc1	-10%	0%	/	-3%	39%	-20%
Cn1c(=O)c2c(nc(NCc3ccc4c(c3)OCO4)n2Cc2cccc3ccccc23)n(C)c1=O	/	/	/	-21%	/	/
CC(C)c1ccc(/C=C(\C#N)C(=O)NCCc2ccccc2)cc1	/	/	/	2%	/	/
O=C(O)c1cc2ccc(-c3ccccc3)cc2[nH]1	/	/	/	-8%	/	/
C/C=C/Cn1c(SCCO)nc2c1c(=O)[nH]c(=O)n2C	/	/	/	-3%	/	/
COc1ccc(/C=C/C(=O)NC(=S)NNC(=O)c2cccnc2)cc1OC	3%	-8%	-6%[12.7 µM]	0%	46%	-12%
c1ccc(CCNCc2cccs2)nc1	/	-9%	/	0%	16%	?
O=C(Nc1ccc(Cl)cn1)C1CCCN(c2ncnc3c2nc2n3CCCCC2)C1 (centres undefined)	-34%	2%	-39%	10%	32%	-24%
NS(=O)(=O)c1ccc(CCNC(=O)CNCCc2ccc(C(F)(F)F)cc2)cc1	50µM*	-2%	-1%	-40%	-7%	18µM*
CN1C(=O)/C(=C/c2cn(CC(=O)N3CCCCC3)c3ccccc23)c2ccccc21	?	/	11µM*	/	/	/
O=C(CCN1C(=O)C2CC=C(Cl)CC2C1=O)NCc1ccccc1 (centres undefined)	-5%	-6%	18µM*	0%	27%	-2%
Cc1ccc(CNS(=O)(=O)c2ccc3c(c2)CCN3C(=O)C2CCC2)cc1	-1%	7%	/	0%	63%	21%
CC1CN(c2ccc(NC(=S)NNCCC#N)cc2)CC(C)O1 (centres undefined)	-10%	-5%	/	41%	15%	?
O=C(CCCN1C(=O)/C(=C/c2cccs2)SC1=S)NNC(=O)c1ccccc1O	56µM*	-11%	19%[59 µM]	9%	23%	-18%
O=C1c2cccnc2C(=O)N1c1cccc([N+](=O)[O-])c1	56µM*	-15%	5%	0%	32%	?
Cc1ccc(S(=O)(=O)N2CCOCC2)cc1NC(=O)COC(=O)CNC(=O)c1ccc(C(C)(C)C)cc1	-28%	-14%	50µM*	-7%	11%	-20%
